23 compounds from PubChem BioAssay (NCATS) can be followed below.

The structures appear in SMILES notation. Records with an inconclusive call do not appear. Active and inactive are the calls of the source. The call rests on the fitted dose curve; in most records, active means well fitted curve in the direction sought with a large enough effect; inconclusive means small, poorly fitted or top-dose-only effect, or another doubt; inactive means no such curve, though single readings can be large; an effect the other way counts as inactive or inconclusive.

Assay [1] in a line: qHTS of pediatric cancer cell lines to identify multiple opportunities for drug repurposing: Primary screen for TC32 cells (AID 1347089). Further: nearly all actives have a fitted effect of over 60% in size. Further: potency means the concentration at half of the fitted maximal effect. The method in brief: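 A viability screen of TC32 cells was run over 48 h, with primary MIPE doses spanning 0.78 nM–46 µM and NPC doses 0.59 nM–46 µM. ATP luminescence (CellTiter-Glo) served as the read-out.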
For orientation: qHTS replaces the single test concentration by a dilution series.

Assay [2] can be described thus: qHTS of pediatric cancer cell lines to identify multiple opportunities for drug repurposing: Primary screen for DAOY cells (AID 1347090). Further: nearly all actives have a fitted effect of over 55% in size. Further: potency means the concentration at half of the fitted maximal effect. In a few lines:
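Viability measured as metabolically active cells via CellTiter-Glo luminescence following 48 hours of compound exposure, 11-point dilutions in confirmatory testing. 500-1,000 cells/well plated 5 hours before dosing; controls were DMSO and 2.3 µM bortezomib.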

A short description of assay [3]: qHTS of pediatric cancer cell lines to identify multiple opportunities for drug repurposing: Primary screen for A673 cells (AID 1347092). Further: nearly all actives have a fitted effect of over 45% in size. Further: potency means the concentration at half of the fitted maximal effect. The method in brief: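 Titration-based qHTS on A673 cells: MIPE compounds spanned 11 points (0.78 nM to 46 µM final), NPC compounds 8 points (0.59 nM to 46 µM final). Viability after 48 h was measured by ATP luminescence.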
Assay [4] can be described thus: qHTS of pediatric cancer cell lines to identify multiple opportunities for drug repurposing: Primary screen for SK-N-MC cells (AID 1347093). Further: potency means the concentration at half of the fitted maximal effect. In a few lines:
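Metabolically active cells were quantified by ATP-dependent luminescence (CellTiter-Glo, 15 min at room temperature) following 48 h treatment. Cells had been plated at 500-1,000 per well and settled for 5 h beforehand.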

A short description of assay [5]: qHTS of pediatric cancer cell lines to identify multiple opportunities for drug repurposing: Primary screen for BT-37 cells (AID 1347094). Further: series mostly up to about 57 µM. In a few lines: (§1)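 500-1,000 cells/well; 5 h pre-incubation 37 °C/5% CO2; compound pinned; 48 h; CellTiter-Glo, 15 min RT; luminescence. MIPE 11-pt from 0.78 nM, NPC 8-pt from 0.59 nM final. Bortezomib 2.3 µM final as positive control.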

The nature of assay [6]: qHTS of pediatric cancer cell lines to identify multiple opportunities for drug repurposing: Primary screen for U-2 OS cells (AID 1347096). Further: nearly all actives have a fitted effect of over 50% in size. Further: potency means the concentration at half of the fitted maximal effect. In a few lines: (§2)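 Viability after 48 h compound treatment at 37C, 500-1,000 cells/well, read as ATP luminescence with CellTiter-Glo. Primary screens used 11-point (MIPE, 0.78 nM-46 µM) or 8-point (NPC, 0.59 nM-46 µM) final concentrations; follow-up screens used 11-point dilutions.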

Assay [7] in a line: qHTS of pediatric cancer cell lines to identify multiple opportunities for drug repurposing: Primary screen for SK-N-SH cells (AID 1347098). Further: nearly all actives have a fitted effect of over 65% in size. Further: potency means the concentration at half of the fitted maximal effect. In a few lines:
(§3)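 Cells (500-1,000/well) rested 5 h, then received compounds for 48 h; metabolically active cells were measured by CellTiter-Glo luminescence. Final concentrations spanned up to 46 µM (MIPE, 11-point) or 0.59 nM-46 µM (NPC, 8-point) in primary screens, 11-point in follow-ups.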

Assay [8] in a line: qHTS of pediatric cancer cell lines to identify multiple opportunities for drug repurposing: Primary screen for Rh18 cells (AID 1347102). Further: nearly all actives have a fitted effect of over 65% in size. Further: potency means the concentration at half of the fitted maximal effect. In a few lines:
as §2

Assay [9] can be described thus: qHTS of pediatric cancer cell lines to identify multiple opportunities for drug repurposing: Primary screen for RD cells (AID 1347104). Further: nearly all actives have a fitted effect of over 55% in size. Further: potency means the concentration at half of the fitted maximal effect. In a few lines: as §1
Assay [10] in a line: qHTS of pediatric cancer cell lines to identify multiple opportunities for drug repurposing: Primary screen for NB-EBc1 cells (AID 1347095). In a few lines:
as §1

A short description of assay [11]: qHTS of pediatric cancer cell lines to identify multiple opportunities for drug repurposing: Primary screen for Saos-2 cells (AID 1347097). Further: nearly all actives have a fitted effect of over 40% in size. Further: potency means the concentration at half of the fitted maximal effect. In a few lines:
as §1

Assay [12] in a line: qHTS of pediatric cancer cell lines to identify multiple opportunities for drug repurposing: Primary screen for LAN-5 cells (AID 1347100). The method in brief:
as §2

A short description of assay [13]: qHTS of pediatric cancer cell lines to identify multiple opportunities for drug repurposing: Primary screen for BT-12 cells (AID 1347101). Further: nearly all actives have a fitted effect of over 25% in size. The method in brief: as §3
Assay [14] is described as follows: qHTS of pediatric cancer cell lines to identify multiple opportunities for drug repurposing: Primary screen for OHS-50 cells (AID 1347103). Further: nearly all actives have a fitted effect of over 40% in size. Further: potency means the concentration at half of the fitted maximal effect. The method in brief:
as §3

A short description of assay [15]: qHTS of pediatric cancer cell lines to identify multiple opportunities for drug repurposing: Primary screen for NB1643 cells (AID 1347099). Further: nearly all actives have a fitted effect of over 50% in size. Further: potency means the concentration at half of the fitted maximal effect. The method in brief: as §1

As to `CCCCCCCCCCCCSCCOCCO`, the Potency result in assay [1], in assay [2], in assay [3], in assay [4], in assay [5] and in assay [6] was “inactive” throughout. For the same compound, the Potency entry in [7], in [8] and in [9] was “inactive” each time.
Regarding `O=C1C(O)=C(O)C(=O)C(O)=C1O`, the Potency result in [1], in [2], in assay [3], in [10], in [6] and in [11] was “inactive” in each case. The Potency result in assay [7], in assay [12], in [13], in assay [8], in assay [14] and in [9] was “inactive” each time.
Turning to `CCCCCCCCCCCCCCC[C@H](O)[C@@H](N)CO`, the Potency result in assay [1], in assay [2], in assay [3], in assay [4], in [5] and in assay [10] was “inactive” each time. Moreover, the Potency result in assay [6], in [11], in [7], in assay [15], in assay [13] and in assay [8] was “inactive” each time. Further, the Potency result in assay [14] and in [9] was “inactive” each time.
As to `OCc1ccccn1`, the Potency result in assay [1], in assay [2], in assay [3], in [5], in assay [6] and in assay [11] was “inactive” each time. Further, the Potency entry in assay [7], in assay [15], in [12], in [13], in assay [8] and in assay [14] was “inactive” throughout. Further, the Potency entry in assay [9] is “inactive”.
Consider `O=C1OC(CN2CCOCC2)CN1/N=C/c1ccc([N+](=O)[O-])o1` (stereo not given), for which the Potency result in assay [1], in [2], in [4], in assay [5], in assay [10] and in [6] was “inactive” throughout. Moreover, the Potency result in [11], in assay [7], in assay [15], in [12], in assay [13] and in [8] was “inactive” each time. For the same compound, the Potency result in assay [14] and in assay [9] was “inactive” each time.
Consider `O=[N+]([O-])c1ccc(/C=N\O)o1`, for which the Potency result in [1], in assay [2], in assay [5], in [10], in assay [6] and in assay [7] was “inactive” each time. Besides, the Potency result in assay [8], in assay [14] and in assay [9] was “inactive” each time. Also, the Potency in [4] was 4.22 µM (active).
With `C=CCN1CCc2nc(N)sc2CC1`, the Potency entry in assay [1], in [2], in assay [3], in assay [5], in assay [10] and in assay [6] was “inactive” each time. For the same compound, the Potency entry in assay [11], in assay [7], in assay [15], in [12], in assay [13] and in [8] was “inactive” in each case. Further, the Potency entry in assay [14] and in [9] was “inactive” throughout.
With `O=C1[C@H](CC[C@H](O)c2ccc(F)cc2)[C@@H](c2ccc(O)cc2)N1c1ccc(F)cc1`, the Potency result in [1], in assay [2], in assay [3], in [5], in assay [10] and in assay [6] was “inactive” throughout. For the same compound, the Potency entry in [11], in [7], in assay [15], in assay [12], in [8] and in [9] was “inactive” each time.
For `CN(C)CCOC(c1ccc(Cl)cc1)c1ccccn1` (stereo not given), the Potency result in [1], in assay [2], in assay [3], in assay [5], in assay [10] and in assay [6] was “inactive” in each case. Moreover, the Potency result in [11], in assay [7], in assay [15], in [12], in [8] and in [9] was “inactive” throughout.
`Cc1c[nH]c2ccccc12`: the Potency result in assay [1], in assay [2], in assay [3], in [5], in assay [6] and in assay [11] was “inactive” in each case. For the same compound, the Potency entry in assay [7], in [15], in assay [12], in assay [13], in [8] and in assay [14] was “inactive” throughout. Further, the Potency entry in assay [9] is “inactive”.
Turning to `CNCCCCOc1ccccc1Cc1ccccc1`, the Potency result in assay [1], in [2], in [10] and in [6] was “inactive” throughout. Moreover, the Potency in assay [3] was 26.6 µM (active); in [7] it was 24.4 µM (active); in assay [9] it was 23.7 µM (active).
Turning to `CCC(Cc1c(I)cc(I)c(N)c1I)C(=O)O` (stereo not given), the Potency entry in [1], in assay [2], in [3], in [5], in assay [10] and in assay [6] was “inactive” each time. Also, the Potency entry in [11], in [7], in assay [15], in [12], in assay [13] and in assay [8] was “inactive” throughout. Besides, the Potency result in assay [14] and in assay [9] was “inactive” throughout.
For the compound `CNCCc1ccccn1`, the Potency entry in [1], in assay [2], in [3], in [4], in assay [5] and in assay [10] was “inactive” each time. The Potency entry in assay [6], in [7], in [15], in assay [12], in assay [13] and in [8] was “inactive” in each case. Moreover, the Potency result in assay [9] was “inactive”.
Regarding `CC(=O)Nc1ncc([N+](=O)[O-])s1`, the Potency result in assay [1], in [2], in assay [3], in assay [4], in assay [5] and in assay [6] was “inactive” each time. Moreover, the Potency result in [11], in assay [7], in [15], in [12], in assay [13] and in [8] was “inactive” each time. For the same compound, the Potency entry in assay [14] and in assay [9] was “inactive” in each case.
With `O=C1c2cccc3c2[C@H](CCC3)CN1[C@@H]1CN2CCC1CC2`, the Potency result in assay [1], in assay [2], in assay [3], in assay [10], in assay [6] and in [11] was “inactive” in each case. Further, the Potency result in assay [7], in assay [15], in [12], in [13], in [8] and in assay [9] was “inactive” in each case.
Consider `Cc1ccc(S(=O)(=O)NC(=O)NC2CCCC2)cc1`, for which the Potency result in assay [1], in assay [2], in [3], in assay [4], in assay [5] and in assay [10] was “inactive” each time. The Potency result in [6], in assay [7], in [15], in [12], in assay [13] and in assay [8] was “inactive” in each case. In addition, the Potency result in [14] and in assay [9] was “inactive” throughout.
As for `CC(C)n1c(/C=C/[C@@H](O)C[C@@H](O)CC(=O)O)c(-c2ccc(F)cc2)c2ccccc21`, the Potency in assay [1] was 16.7 µM (active); in assay [2], 1.33 µM (active); in [3] it was 5.31 µM (active); in assay [6], 6.68 µM (active); in assay [11] it was 1.5 µM (active); in assay [7] it was 3.44 µM (active). Moreover, the Potency in assay [15] was 10.6 µM (active); in [8], 7.5 µM (active); in assay [14] it was 6.92 µM (active). For the same compound, in assay [12], the Potency result is “inactive”.
Take `c1ccc(-c2nc[nH]c2-c2ccccc2)cc1`: the Potency entry in assay [1], in assay [2], in assay [3], in assay [5], in assay [6] and in [7] was “inactive” in each case. In addition, the Potency result in [12] and in assay [9] was “inactive” each time.
For the compound `C#C[C@]1(O)CC[C@H]2[C@@H]3CCc4cc(OC)ccc4[C@H]3CC[C@@]21C`, the Potency result in assay [1], in [2], in [3], in assay [5], in assay [10] and in [6] was “inactive” throughout. For the same compound, the Potency result in assay [11], in [15], in [12], in [13], in assay [8] and in assay [9] was “inactive” throughout.
Take `CO[C@H]1C=CO[C@@]2(C)Oc3c(C)c(O)c4c(O)c(c(/C=N/N5CCN(C)CC5)c(O)c4c3C2=O)NC(=O)/C(C)=C\C=C[C@H](C)[C@H](O)[C@@H](C)[C@@H](O)[C@@H](C)[C@H](OC(C)=O)[C@@H]1C`: the Potency entry in assay [1], in assay [2], in assay [3], in assay [5], in assay [10] and in assay [12] was “inactive” in each case. Also, the Potency entry in assay [9] was “inactive”.
With `CC(=O)Nc1ccc(S(=O)(=O)Nc2ccc([N+](=O)[O-])cc2)cc1`, the Potency entry in [1], in assay [2], in assay [3], in assay [5], in assay [10] and in assay [6] was “inactive” each time. In addition, the Potency entry in assay [15], in assay [13], in assay [8], in [14] and in assay [9] was “inactive” each time.
Regarding `Cn1c(=O)c2[nH]c(Br)nc2n(C)c1=O`, the Potency entry in assay [1], in assay [2], in assay [3], in [10], in assay [6] and in assay [11] was “inactive” throughout. Further, the Potency entry in assay [7], in [15], in assay [12], in assay [13], in assay [8] and in [9] was “inactive” in each case.
For the compound `CC(C)CCCC(C)N` (stereo not given), the Potency entry in assay [1], in [2], in assay [3], in [4], in assay [5] and in assay [6] was “inactive” throughout. Moreover, the Potency entry in assay [11], in assay [7], in assay [12], in assay [13], in assay [8] and in [14] was “inactive” throughout. The Potency result in [9] is “inactive”.
